Laboratory results: paper PMC5540273 (PLoS ONE, 2017)

Experiments:
Details in all cases: concentration: 1 μM,replicates: in singlicate; n = 1
MAP3K15 = tested on: MAP3K15
MAP3K1 = tested on: MAP3K1
MAP3K2 = tested on: MAP3K2
MAP3K3 = tested on: MAP3K3
MAP3K4 = tested on: MAP3K4
MAP4K2 = tested on: MAP4K2
MAP4K3 = tested on: MAP4K3
MAP4K4 = tested on: MAP4K4
MAP4K5 = tested on: MAP4K5
MAPKAPK2 = tested on: MAPKAPK2
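Further: KINOMEscan kinase panel screen.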

Row | SMILES | %Inh (MAP3K15) [%] | %Inh (MAP3K1) [%] | %Inh (MAP3K2) [%] | %Inh (MAP3K3) [%] | %Inh (MAP3K4) [%] | %Inh (MAP4K2) [%] | %Inh (MAP4K3) [%] | %Inh (MAP4K4) [%] | %Inh (MAP4K5) [%] | %Inh (MAPKAPK2) [%]
1 | O=C(NOCC1CC1)c1cc(Br)c(F)c(F)c1Nc1ccc(I)cc1Cl | 0 | 0 | 0 | 0 | 0 | 0 | 0 | 0 | 0 | 0
2 | COc1ccc(Nc2nccc(N3CCC(NC(=O)c4cccc(C#N)c4)C3)n2)cc1 (stereo not shown) [GSK1379730] | 0 | 1 | 0 | 0 | 40 | 0 | 0 | 16 | 10 | 0
3 | Cc1cccc(-c2nc(Nc3ccncc3)c3sccc3n2)n1 [GW869641] | 30 | 37 | 44 | 28 | 0 | 50 | 5 | 37 | 11 | 0
4 | Cl.Nc1n[nH]c2cc(-c3ccccn3)ccc12 [GSK2189892] | 0 | 0 | 0 | 0 | 0 | 0 | 0 | 6 | 0 | 7
5 | C[C@@H](Oc1cc(-n2cnc3ccc(-c4ccncc4)cc32)sc1C(N)=O)c1ccccc1Cl [GSK483724] | 0 | 41 | 4 | 0 | 21 | 10 | 10 | 11 | 15 | 0
6 | Cc1ccc(CC(=O)N2CCc3cc(-c4cn(C)c5ncnc(N)c45)ccc32)cc1 [GSK2634758] | 0 | 10 | 55 | 22 | 90.3 | 3 | 96.7 | 0 | 77 | 6
7 | FC(F)(F)c1cc(Br)cc(Nc2nccc(-c3cnn4ncccc34)n2)c1 [GW810578] | 0 | 3 | 14 | 29 | 15 | 41 | 7 | 0 | 18 | 0
